# Records with an inconclusive call do not appear. Entries that show only a call come without a potency. Active and inactive are the calls of the source. Unless noted, the call rests on the fitted dose curve; in most records, active means well fitted curve in the direction sought with a large enough effect; inconclusive means small, poorly fitted or top-dose-only effect, or another doubt; inactive means no such curve, though single readings can be large; an effect the other way counts as inactive or inconclusive.
# How the values were obtained:
# [1] = biological target: Tyrosyl-DNA phosphodiesterase 1 (Homo sapiens) (UniProt Q9NUW8); experiment: Confirmation Assay for Inhibitors of Tyrosyl-DNA Phosphodiesterase (TDP1) (AID 489007); details: recombinant human TDP1 enzymatic activity, dose-response; further: potency means the concentration at half of the fitted maximal effect; nearly all actives have a fitted effect of over 40% in size
# Outline: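 AlphaScreen assay of tyrosine-FITC cleavage from a biotinylated DNA substrate (15 nM) by E. coli-expressed human Tdp1 (1 nM). Sequence: compound preincubation 15 min, reaction 5 min, bead detection 10 min, all at room temperature. No-enzyme wells give maximum signal.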
# [2] = biological target: Ubiquitin carboxyl-terminal hydrolase 1 (Homo sapiens) (UniProt O94782); experiment: Inhibitors of USP1/UAF1: Pilot qHTS (AID 504865); further: nearly all actives have a fitted effect of over 35% in size; further: potency means the concentration at half of the fitted maximal effect
# Outline: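 Enzyme-free wells gave the negative control, while test wells held 1nM USP1/UAF1 preincubated with compound for 15 min at room temperature. Ub-Rho at 150nM final started the reaction, and fluorescence at 480/540 nm was recorded kinetically.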
# [3] = S16 Schwann cell PMP22 intronic element beta-lactamase assay (AID 624044; calls by dose curve; further: nearly all actives have a fitted effect of over 15% in size); details: S16 rat Schwann cells, PMP22 element beta-lactamase FRET, 24 h; ratio activity, negative = inhibition: at 38.3 µM (top of the series)
# Outline: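 Beta-lactamase reporter under a PMP22 intronic regulatory element in stable S16 rat Schwann cells; 24 h compound exposure. 460 nm blue signal normalized between DMSO (0%) and potassium clavulanate, with 535 nm FRET tracking viability; curves classed by r2 and response.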
# 7G8 = experiment: qHTS profiling for inhibitors of Plasmodium falciparum proliferation (AID 504749); further: nearly all actives have a fitted effect of over 60% in size; further: potency means the concentration at half of the fitted maximal effect; details: P. falciparum in erythrocytes, SYBR Green DNA, 72 h; series mostly up to 28.7 µM
# Outline: (§1)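 Each compound contacts P. falciparum-infected red blood cells for 72 h at 37 C; lysis buffer (Tris, EDTA, saponin, Triton X, SYBR Green I) is added and fluorescence measured next morning; values normalized to controls.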
# DIV17 = experiment: as above; details: P. falciparum in erythrocytes, SYBR Green DNA, 72 h; series mostly up to 28.7 µM
# Outline: as §1
# TAB109 = experiment: as above; details: P. falciparum in erythrocytes, SYBR Green DNA, 72 h; series mostly up to 28.7 µM
# Outline: as §1
# [4] = Inducers of the Endoplasmic Reticulum Stress Response (ERSR) in human glioma: Validation (AID 504836)
# Outline: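 Stably transfected U87-MG glioma cells carrying a GRP78-based luciferase sensor; 16 h compound incubation. Luminescence end-point read 10 min after Bright-Glo addition at room temperature.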
# [5] = biological target: Glucocorticoid receptor (Homo sapiens) (UniProt P04150); experiment: qHTS assay for small molecule agonists of glucocorticoid receptor signaling (AID 588532; active means well fitted curve in the direction sought with a large enough effect in the signal ratio, with a control signal flat; the % refers to the signal ratio); details: HeLa MMTV-bla, beta-lactamase ratio, agonist, 18 h; activation: stronger effect = higher value, percent of dexamethasone control, DMSO zero
# Outline: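 Cells were plated and rested 3-5 h at 37 C, compounds were added in titration and incubated 18 h, then CCF4 substrate was loaded for 2 h at RT before reading blue/green fluorescence. EC50 came from Hill-equation fitting.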
# [6] = biological target: Peroxisome proliferator-activated receptor delta (Homo sapiens) (UniProt Q03181); experiment: qHTS assay for small molecule agonists of peroxisome proliferator-activated receptor delta signaling (AID 588534; calls by dose curve)
# Outline: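 Agonist-mode beta-lactamase reporter readout (CCF4 dye, 2 h at RT) after 18 h at 37 °C exposure to a titration; Hill-equation fitting gave EC50 and maximal response.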
# [7] = biological target: Peroxisome proliferator-activated receptor delta (Homo sapiens) (UniProt Q03181); experiment: qHTS assay for small molecule antagonists of peroxisome proliferator-activated receptor delta signaling (AID 588535; active means well fitted inhibition curve with a large enough effect in the signal ratio, with a control signal flat, not every such curve was filed as active; the % refers to the signal ratio)
# Outline: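 Fluorescence from CCF4-loaded GeneBLAzer PPAR-delta-UAS-bla HEK293T cells (2 hrs RT loading) quantified reporter inhibition after an 18 hr, 37 C compound exposure across a titration.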
# [8] = biological target: Vitamin D3 receptor (Homo sapiens) (UniProt P11473); experiment: qHTS assay for small molecule antagonists of vitamin D receptor signaling (AID 588541; calls by dose curve;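 further: receptor activated by calcitriol during compound treatment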)
# Outline: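 VDR-UAS-bla HEK293T cells in 2% charcoal-stripped FBS were stimulated with 1-alpha,25-dihydroxyvitamin D3 (3 nM final) plus compound for 16 h at 37 C. The beta-lactamase CCF4 readout was normalized to 50 nM agonist and DMSO, and Hill fits gave IC50.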
# [9] = qHTS assay for small molecule antagonists of retinoid X receptor alpha signaling (AID 588546; active means well fitted inhibition curve with a large enough effect in the signal ratio, with a control signal flat, not every such curve was filed as active; the % refers to the signal ratio;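 further: cells stimulated with 9-cis-retinoic acid as agonist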); details: HEK293T RXRa-UAS-bla, beta-lactamase ratio, antagonist mode; measured here: W530 green channel, cytotoxicity proxy
# Outline: (§2)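 Beta-lactamase reporter inhibition, read as CCF4 fluorescence ratio (ex 405, em 460/530 nm) after 2 h at RT. HEK293T UAS-bla cells, 2500/well, were stimulated with 9-cis-RA at 500 or 100 nM final alongside test compound for 18 h at 37 C.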
# [10] = biological target: Retinoic acid receptor RXR-alpha (Homo sapiens) (UniProt P19793); experiment: as above; details: HEK293T RXRa-UAS-bla, beta-lactamase ratio, antagonist mode
# Outline: as §2
# [11] = qHTS assay for environmental chemicals that activate the Aryl hydrocarbon Receptor (AhR) signaling pathway (AID 651777); details: 1A2-DRE human hepatoma cells, luciferase, 24 h; activation: stronger effect = higher value; further: nearly all actives have a fitted effect of over 15% in size
# Outline: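 AhR activation is scored as a rise in luciferase from a stable DRE–CYP1A2 promoter construct in human hepatoma cells. Treatment lasts 24 hr at 37 C; detection uses One-Glo after 30 min at room temperature.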
# [12] = biological target: Cytochrome P450 3A4 (Homo sapiens) (UniProt P08684); experiment: qHTS Assay for Inhibitors and Substrates of Cytochrome P450 3A4 (AID 884); further: nearly all actives have a fitted effect of over 50% in size
# Outline: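 Luminescent readout of luciferin produced by CYP3A4 (20 nM) dealkylation of Luciferin-PPXE, 25 uM (its KM). NADPH-driven reaction ran 60 min at RT after 10 min compound preincubation; data scaled to 57 uM ketoconazole as 100% inhibition.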
# [13] = biological target: Cytochrome P450 3A4 (Homo sapiens) (UniProt P08684); experiment: qHTS Assay for Activators of Cytochrome P450 3A4 (AID 885); further: nearly all actives have a fitted effect of over 65% in size
# Outline: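 Activators are scored by enhanced luminescence from CYP3A4 conversion of luciferin-PPXE (25uM, equal to KM) to luciferin, after 60 min at RT with an NADPH-regenerating system.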
# Chain of Cytochrome P450 3A4 (Homo sapiens) (P08684 whole entry, looked up): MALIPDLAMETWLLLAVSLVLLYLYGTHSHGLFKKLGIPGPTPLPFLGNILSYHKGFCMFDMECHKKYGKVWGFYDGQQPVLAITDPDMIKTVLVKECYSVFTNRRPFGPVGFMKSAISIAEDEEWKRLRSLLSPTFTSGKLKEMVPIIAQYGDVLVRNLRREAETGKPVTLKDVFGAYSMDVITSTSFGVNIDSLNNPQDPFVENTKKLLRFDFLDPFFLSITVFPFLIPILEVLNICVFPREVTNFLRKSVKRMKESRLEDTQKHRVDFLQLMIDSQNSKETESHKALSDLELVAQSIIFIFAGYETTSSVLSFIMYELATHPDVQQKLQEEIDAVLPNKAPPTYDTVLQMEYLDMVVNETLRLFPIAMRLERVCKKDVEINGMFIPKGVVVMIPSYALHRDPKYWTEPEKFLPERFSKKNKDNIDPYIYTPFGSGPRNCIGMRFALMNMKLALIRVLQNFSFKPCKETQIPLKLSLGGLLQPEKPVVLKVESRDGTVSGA
# Chain of Ubiquitin carboxyl-terminal hydrolase 1 (Homo sapiens) (O94782 whole entry, looked up): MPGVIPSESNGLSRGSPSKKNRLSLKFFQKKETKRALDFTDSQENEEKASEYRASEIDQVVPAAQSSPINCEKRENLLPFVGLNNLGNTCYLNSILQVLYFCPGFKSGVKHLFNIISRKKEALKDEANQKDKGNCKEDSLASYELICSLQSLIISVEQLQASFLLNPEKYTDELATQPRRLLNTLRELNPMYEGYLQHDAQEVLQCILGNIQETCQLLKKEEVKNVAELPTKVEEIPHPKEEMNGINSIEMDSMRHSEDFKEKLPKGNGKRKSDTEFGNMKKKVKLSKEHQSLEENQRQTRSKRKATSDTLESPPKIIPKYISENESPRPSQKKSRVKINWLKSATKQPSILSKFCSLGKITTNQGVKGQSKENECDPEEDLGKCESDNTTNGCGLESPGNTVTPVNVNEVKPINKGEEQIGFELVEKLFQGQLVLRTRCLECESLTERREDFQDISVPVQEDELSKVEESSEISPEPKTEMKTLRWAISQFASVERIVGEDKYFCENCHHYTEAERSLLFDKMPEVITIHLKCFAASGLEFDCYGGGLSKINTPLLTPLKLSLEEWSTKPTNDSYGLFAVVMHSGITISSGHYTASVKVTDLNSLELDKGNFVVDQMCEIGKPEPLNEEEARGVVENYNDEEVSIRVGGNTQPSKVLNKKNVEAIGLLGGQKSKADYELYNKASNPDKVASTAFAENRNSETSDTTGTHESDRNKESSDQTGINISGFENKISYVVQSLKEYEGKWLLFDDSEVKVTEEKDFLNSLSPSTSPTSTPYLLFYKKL
# Chain of Tyrosyl-DNA phosphodiesterase 1 (Homo sapiens) (Q9NUW8 whole entry, looked up): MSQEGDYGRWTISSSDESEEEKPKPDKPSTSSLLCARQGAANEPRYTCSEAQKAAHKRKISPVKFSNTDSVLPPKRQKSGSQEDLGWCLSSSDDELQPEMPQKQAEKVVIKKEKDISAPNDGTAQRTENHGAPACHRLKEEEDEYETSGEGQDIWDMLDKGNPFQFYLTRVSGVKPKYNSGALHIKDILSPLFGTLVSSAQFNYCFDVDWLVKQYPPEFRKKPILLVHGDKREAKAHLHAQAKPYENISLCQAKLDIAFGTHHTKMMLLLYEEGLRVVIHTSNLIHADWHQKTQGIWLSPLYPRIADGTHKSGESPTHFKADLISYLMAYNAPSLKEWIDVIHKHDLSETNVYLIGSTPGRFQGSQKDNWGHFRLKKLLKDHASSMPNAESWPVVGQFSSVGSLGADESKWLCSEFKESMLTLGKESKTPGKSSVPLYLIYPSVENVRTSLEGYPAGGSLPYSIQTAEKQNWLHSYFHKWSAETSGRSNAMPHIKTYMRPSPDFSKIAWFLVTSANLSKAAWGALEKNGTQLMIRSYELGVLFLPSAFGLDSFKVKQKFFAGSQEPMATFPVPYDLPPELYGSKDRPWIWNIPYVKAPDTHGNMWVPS
# Chain of Peroxisome proliferator-activated receptor delta (Homo sapiens) (Q03181 whole entry, looked up): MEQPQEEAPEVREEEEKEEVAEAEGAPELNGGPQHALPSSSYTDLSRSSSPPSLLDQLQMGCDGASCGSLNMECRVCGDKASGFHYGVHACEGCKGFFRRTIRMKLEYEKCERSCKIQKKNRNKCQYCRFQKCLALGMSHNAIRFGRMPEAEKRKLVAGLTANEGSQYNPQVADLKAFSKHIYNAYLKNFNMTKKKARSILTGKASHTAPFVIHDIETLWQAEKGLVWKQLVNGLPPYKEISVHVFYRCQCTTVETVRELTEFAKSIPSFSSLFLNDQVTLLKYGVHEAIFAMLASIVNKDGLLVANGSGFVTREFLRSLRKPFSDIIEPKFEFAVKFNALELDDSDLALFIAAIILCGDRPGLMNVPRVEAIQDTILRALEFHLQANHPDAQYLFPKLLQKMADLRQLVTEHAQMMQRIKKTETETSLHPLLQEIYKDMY
# Chain of Retinoic acid receptor RXR-alpha (Homo sapiens) (P19793 whole entry, looked up): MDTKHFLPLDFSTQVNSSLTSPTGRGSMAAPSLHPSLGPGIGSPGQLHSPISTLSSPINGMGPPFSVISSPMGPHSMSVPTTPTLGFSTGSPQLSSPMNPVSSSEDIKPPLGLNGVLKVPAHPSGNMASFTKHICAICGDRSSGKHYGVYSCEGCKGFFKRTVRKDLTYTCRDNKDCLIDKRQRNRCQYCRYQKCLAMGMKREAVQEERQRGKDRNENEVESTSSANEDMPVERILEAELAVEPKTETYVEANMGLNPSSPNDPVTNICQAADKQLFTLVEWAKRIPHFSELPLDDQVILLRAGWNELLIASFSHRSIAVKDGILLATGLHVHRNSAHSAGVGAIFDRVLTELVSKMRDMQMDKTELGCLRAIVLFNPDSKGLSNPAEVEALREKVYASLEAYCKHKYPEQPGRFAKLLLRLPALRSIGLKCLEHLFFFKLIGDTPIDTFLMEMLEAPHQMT
# Chain of Vitamin D3 receptor (Homo sapiens) (P11473 whole entry, looked up): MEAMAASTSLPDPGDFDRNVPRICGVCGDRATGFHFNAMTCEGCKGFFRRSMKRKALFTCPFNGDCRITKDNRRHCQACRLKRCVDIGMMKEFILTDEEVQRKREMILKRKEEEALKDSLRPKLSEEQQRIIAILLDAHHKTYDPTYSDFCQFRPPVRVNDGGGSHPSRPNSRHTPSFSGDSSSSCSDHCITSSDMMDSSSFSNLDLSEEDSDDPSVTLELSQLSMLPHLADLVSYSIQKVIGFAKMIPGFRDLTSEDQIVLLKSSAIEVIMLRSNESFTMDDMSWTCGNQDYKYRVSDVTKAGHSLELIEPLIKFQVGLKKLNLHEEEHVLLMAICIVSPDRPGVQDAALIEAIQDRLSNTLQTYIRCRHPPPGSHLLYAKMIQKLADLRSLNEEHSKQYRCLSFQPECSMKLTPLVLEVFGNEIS
# Chain of Glucocorticoid receptor (Homo sapiens) (P04150 whole entry, looked up): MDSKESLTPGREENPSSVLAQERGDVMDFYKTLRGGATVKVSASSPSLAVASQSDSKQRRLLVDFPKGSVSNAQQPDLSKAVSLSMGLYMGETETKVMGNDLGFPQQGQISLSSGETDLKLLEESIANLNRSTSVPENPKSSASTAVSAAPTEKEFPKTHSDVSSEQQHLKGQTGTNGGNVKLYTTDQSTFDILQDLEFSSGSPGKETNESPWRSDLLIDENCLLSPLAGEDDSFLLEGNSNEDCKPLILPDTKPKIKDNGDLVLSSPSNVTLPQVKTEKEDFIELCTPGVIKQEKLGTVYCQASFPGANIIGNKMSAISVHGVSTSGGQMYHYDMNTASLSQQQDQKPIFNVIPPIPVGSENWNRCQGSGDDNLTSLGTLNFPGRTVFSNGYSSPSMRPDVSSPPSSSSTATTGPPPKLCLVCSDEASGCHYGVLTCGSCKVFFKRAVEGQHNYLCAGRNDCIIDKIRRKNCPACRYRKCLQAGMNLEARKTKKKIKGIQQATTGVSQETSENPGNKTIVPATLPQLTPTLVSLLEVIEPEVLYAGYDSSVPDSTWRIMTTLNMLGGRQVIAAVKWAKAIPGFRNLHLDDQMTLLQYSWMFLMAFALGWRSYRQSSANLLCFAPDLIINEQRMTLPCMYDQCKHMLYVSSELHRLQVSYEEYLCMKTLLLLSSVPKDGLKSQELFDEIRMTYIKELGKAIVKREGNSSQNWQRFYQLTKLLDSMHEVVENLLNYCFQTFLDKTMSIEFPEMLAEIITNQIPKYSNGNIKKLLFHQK
smiles,measurement,setting,value
[O]=[Sb]([OH])([OH])[c]1ccccc1,Potency,[1],6.31 µM (active)
C[C@]12C=CC(=O)C=C1CC[C@@H]1C2CC[C@]2(C)OC(=O)CCC12 (stereo not given in full),Potency,[2],inactive
same,Potency,[3],inactive
same,Potency,7G8,inactive
same,Potency,DIV17,inactive
same,Potency,TAB109,inactive
C=CC[N+]1(C)CCC23c4c5ccc(O)c4O[C@H]2C(=O)CC[C@@]3(O)C1C5 (stereo not given in full),Potency,[2],inactive
same,Potency,[3],inactive
same,Potency,7G8,inactive
same,Potency,DIV17,inactive
same,Potency,TAB109,inactive
Nc1nc(/C(=C/CC(=O)O)C(=O)NC2C(=O)N3C(C(=O)O)=CCSC23)cs1 (stereo not given),Potency,[1],12.6 µM (active)
same,Potency,[2],inactive
CCOC(=O)CCCc1cc[c]([Sb](=[O])([OH])[OH])cc1,Potency,[1],0.794 µM (active)
Cc1cc(C)cc(C(=O)OC2CC3CCC(C2)N3C)c1 (stereo not given),Potency,[2],inactive
same,Potency,7G8,8.91 µM (active)
same,Potency,TAB109,inactive
CCC/C=C/C=C/C(=O)OC1/C(=C/C(=O)OC)CC2CC(C(C)O)OC(=O)CC(O)CC3CC(OC(C)=O)C(C)(C)C(O)(CC4C/C(=C/C(=O)OC)CC(/C=C\C(C)(C)C1(O)O2)O4)O3 (stereo not given),"ratio activity, negative = inhibition",[3],-43.6% (active)
same,Potency,7G8,0.708 µM (active)
same,Potency,DIV17,0.953 µM (active)
same,Potency,TAB109,2.51 µM (active)
CC1(C)[C@@H](C=C(Cl)Cl)[C@@H]1C(=O)OCc1c(F)c(F)cc(F)c1F,Potency,[2],inactive
same,Potency,[3],inactive
same,Potency,7G8,inactive
same,Potency,DIV17,inactive
COc1ccccc1N1CCN(CCN(C(=O)c2ccc(I)cc2)c2ccccn2)CC1,outcome,[4],inactive
C#CC1(O)C=CC2C3CCC4=CC(=O)CCC4C3CCC21CC (stereo not given),Potency,[2],inactive
same,Potency,[3],inactive
same,Potency,7G8,12.6 µM (active)
same,Potency,DIV17,9.53 µM (active)
CC(C)=CC1C(C(=O)OCc2coc(Cc3ccccc3)c2)C1(C)C (stereo not given),activation,[5],2.93% (inactive)
same,outcome,[6],inactive
same,Potency,[7],inactive
same,Potency,[8],inactive
same,max response,[9],-14.2%
same,max response,[10],3.05% (inactive)
same,activation,[11],3.96% (inactive)
same,Potency,TAB109,inactive
CCC(=O)OC1(c2ccccc2)CCN(C)CC1C (stereo not given),Potency,[2],inactive
same,Potency,[3],inactive
CC12CCC3C4CCC(=O)C(O)=C4CCC3C1CCC2OC(=O)CCC1CCCC1 (stereo not given),Potency,[2],inactive
same,Potency,[3],inactive
same,Potency,DIV17,inactive
same,Potency,TAB109,inactive
Cc1cc2c(cc1Cl)N(C(=O)Nc1ccc(Oc3cccnc3C)nc1)CC2,outcome,[4],inactive
CC[C@@H](C)[C@H]1O[C@]2(CC[C@H]1C)C[C@@H]1C[C@@H](CC=C(C)[C@@H](O[C@H]3C[C@H](OC)[C@@H](O[C@H]4C[C@H](OC)[C@@H](O)[C@H](C)O4)[C@H](C)O3)[C@@H](C)C=CC=C3CO[C@@H]4[C@H](O)C(C)=C[C@@H](C(=O)O1)[C@]34O)O2,outcome,[4],inactive
O=C(CCCCCN1CCN(c2ccccc2-c2ccccc2)CC1)NC1CCCc2ccccc21 (stereo not given),outcome,[4],inactive
CC1CC[C@@]2(NC1)OC1CC3C4CC[C@@H]5CC(O)CC[C@@]5(C)C4CC[C@]3(C)C1C2C (stereo not given in full),Potency,[12],inactive
same,Potency,[3],inactive
same,Potency,7G8,12.6 µM (active)
same,Potency,TAB109,inactive
CC[C@@H](CO)Nc1nc(NCc2ccccc2)c2ncn(C(C)C)c2n1,Potency,[13],inactive
same,outcome,[4],inactive
COC(=O)C1C(OC(=O)c2ccccc2)CC2CCC1N2C (stereo not given),Potency,[2],inactive
same,Potency,[3],inactive
same,Potency,7G8,inactive
same,Potency,DIV17,inactive
same,Potency,TAB109,inactive
CC(=O)Oc1ccc2c3c1OC1[C@@H](OC(C)=O)C=C[C@H]4[C@H](C2)N(C)CC[C@]314 (stereo not given in full),Potency,[2],inactive
same,Potency,[3],inactive
same,Potency,TAB109,inactive
CC(=O)[C@H]1CC[C@H]2C3CC[C@H]4C[C@H](O)CC[C@]4(C)C3CC[C@]12C (stereo not given in full),Potency,[2],inactive
same,Potency,[3],inactive
same,Potency,DIV17,inactive
same,Potency,TAB109,inactive
C#C[C@]1(O)CC[C@H]2[C@@H]3CCC4=CC(=O)CCC4(C)[C@H]3CCC21C (stereo not given in full),Potency,[3],inactive
same,Potency,DIV17,inactive
same,Potency,TAB109,inactive
CCN(CC)C(=O)N[C@@H]1C=C2c3cccc4[nH]cc(c34)C[C@H]2N(C)C1,Potency,[2],inactive
same,Potency,[3],inactive
same,Potency,7G8,8.91 µM (active)
same,Potency,DIV17,10.7 µM (active)
CC#CCOC(=O)c1c(C)nc2sc3c(c2c1N)CCC(O)C3 (stereo not given),outcome,[4],inactive
CN(C)C1C(=O)C(C(N)=O)C(=O)C2(O)C(=O)C3C(=O)c4c(O)cccc4C(C)(O)C3C(O)C12 (stereo not given),Potency,[3],inactive
CSc1ccccc1N1CCN(CCCCCC(=O)NC2CCCc3ccccc32)CC1 (stereo not given),outcome,[4],inactive
CC(=O)O[C@H]1C[C@H](O[C@H]2[C@@H](O)CC(O[C@H]3[C@@H](O)C[C@H](O[C@H]4CC[C@@]5(C)[C@H](CC[C@@H]6[C@@H]5CC[C@]5(C)[C@@H](C7=CC(=O)OC7)CC[C@]65O)C4)O[C@@H]3C)O[C@@H]2C)O[C@H](C)[C@H]1O[C@@H]1O[C@H](CO)[C@@H](O)[C@H](O)[C@H]1O (stereo not given in full),Potency,[2],inactive
same,Potency,[3],inactive
O=C(c1ccc(Cl)cc1)N1CCN(c2ccc([N+](=O)[O-])c3ncccc23)CC1,outcome,[4],inactive
O=[N+]([O-])c1ccc2c(c1)S(=O)(=O)C=C2,outcome,[4],inactive
NC(Cc1ccc(Oc2cc(I)c(O)c(I)c2)c(I)c1)C(=O)O (stereo not given),Potency,[2],79.4 µM (active)
same,Potency,[3],inactive
same,Potency,7G8,inactive
same,Potency,DIV17,inactive
same,Potency,TAB109,inactive
Oc1ccc(/C=C/c2ccc(/C=C/c3ccc(O)cc3)c(Br)c2)cc1,outcome,[4],inactive
C=CC[C@]1(O)CCC2C3CCC4=CCCCC4C3CCC21C (stereo not given in full),Potency,[3],inactive
same,Potency,DIV17,inactive
same,Potency,TAB109,inactive
CCCC(C)C1(CC)C(=O)NC(=S)NC1=O (stereo not given),Potency,[3],inactive
same,Potency,DIV17,inactive
same,Potency,TAB109,inactive
Cc1cc(NC2CCCCC2)nc(-n2nc(C)cc2C)n1,outcome,[4],inactive
C=C1CC2C(CC[C@]3(C)C(=O)CCC23)[C@]2(C)C=CC(=O)C=C12 (stereo not given in full),Potency,[12],inactive
same,Potency,[2],inactive
same,Potency,DIV17,inactive
same,Potency,TAB109,inactive
CC(Cc1ccccc1)N(C)C (stereo not given),Potency,[2],inactive
same,Potency,[3],inactive
same,Potency,DIV17,inactive
same,Potency,TAB109,inactive

# Reference: PubChem BioAssay (NCATS)
